From PubChem BioAssay (EPA / NIEHS) come the findings set out here.

Activity calls are given as the source filed them. How the source made its calls: active means hit-call score of the fitted dose curve at least 0.9, where 1 is the maximum; inactive means score below 0.9.

As usually defined, the AC50 is the concentration at which the activity in the assay is half-maximal.

Read-out in this experiment: Transforming growth factor beta 1 (TGFb1), TGFB1 (gene 7040)
The experiment can be described thus: BSK_KF3CT_TGFb1: BioMAP Diversity Plus: KF3CT Assay for Transforming growth factor beta 1 (TGFb1) Biomarker Activity (AID 2283072). The settings on record: primary human keratinocytes with fibroblasts; actives raise or lower the signal. The method, then:
BSK_KF3CT is a cell-based, multiplexed-readout assay that uses keratinocytes and foreskin fibroblasts, a human skin primary cell co-culture, with measurements taken at 24 hours after chemical dosing in a 96-well plate.BSK_KF3CT_TGFb1 is an assay component measured in the BSK_KF3CT assay. It measures TGF-b1 antibody related to regulation of gene expression using ELISA technology.Data from the assay component BSK_KF3CT_TGFb1 was analyzed into 1 assay endpoint. This assay endpoint, BSK_KF3CT_TGFb1, was analyzed with bidirectional fitting relative to DMSO as the negative control and baseline of activity. Using a type of binding reporter, gain or loss-of-signal activity can be used to understand changes in the signaling as they relate to the gene TGFB1. Furthermore, this assay endpoint can be referred to as a primary readout, because this assay has produced multiple assay endpoints where this one serves a signaling function. To generalize the intended target to other relatable targets, this assay endpoint is annotated to the growth factor intended target family, where the subfamily is transforming growth factor beta.
The levels of cell surface (or secreted, indicated by the prefix "s") biomarker endpoints were measured by ELISA. Overt cytotoxicity to cells in confluent adherent cultures (all systems other than the BT system) was assessed by measuring total protein levels using sulforhodamine B (SRB) staining in parallel cultures at the time of biomarker measurements, indicated as SRB endpoints. For proliferation assays for adherent cell types, individual cell types are cultured at sub-confluence and relative cell numbers quantified by SRB staining at time points optimized for each system (48 h: 3C and CASM3C systems; 72 h: BT and HDF3CGF systems; 96 h: SAg system). SRB was performed by staining cells with 0.1% SRB after fixation with 10% TCA and reading wells at 560 nm.Viability and proliferation of PBMC (T cells) was quantified by Alamar Blue reduction for the SAg and BT systems. For PBMC viability (referred to as PBMC Cytotoxicity within the assay endpoint names), cells were plated (75,000/well in a 96-well plate) and then chemical samples added for 1 h before addition of activators, SEB and TSST-1 (20 ng/mL final concentration each). Cells were incubated for 90 h. Then, Alamar Blue (20 uL/well) (Invitrogen, Cat DAL1100) was added for 6 h, and the plates were read with a fluorescence microplate reader at 546/580 nm (excitation/emission). For PBMC proliferation, cells were plated and activated as above but incubated for only 16 h prior to addition of Alamar Blue. Plates were read after 6 h.
Regarding `Cc1ccc(N(C)C)cc1`, the outcome was inactive. With `CCCCCCC(=O)OCC`, the result was inactive. For the compound `Nc1ccc2c(c1)C(=O)c1ccccc1C2=O`, the outcome was inactive. As to `O=c1c(O)c(-c2ccc(O)c(O)c2)oc2cc(O)cc(O)c12`, the AC50 is 20 µM (active). Take `Oc1ccc2ccccc2c1N=Nc1ccccc1`: the AC50 was 6.33 µM (active). Consider `CCCCCC(=O)O`, for which the outcome was inactive. For `Cc1c(C(=O)O)c(O)cc2c1C(=O)c1c(O)c([C@@H]3O[C@H](CO)[C@@H](O)[C@H](O)[C@H]3O)c(O)c(O)c1C2=O`, the result was inactive. Consider `CC1(C)CC(N=C=O)CC(C)(CN=C=O)C1` (stereo not given), for which the result was inactive.

For the compound `Cc1ccccc1Cl`, the outcome was inactive. Still for that read-out and setting: the value for `OC[C@@H](O)[C@@H](O)[C@H](O)[C@H](O)CO` was “inactive”. Still for that read-out and setting: the value for `C[Si]1(C)O[Si](C)(C)O[Si](C)(C)O[Si](C)(C)O1` was “inactive”; that for `CC(=O)OC/C=C(\C)CCC=C(C)C` was “inactive”. Regarding `Cc1cccc(C)c1O`, the result was inactive.

For `CC(C)c1ccc(C(=O)N=C(N)N)cc1S(C)(=O)=O`, the result was inactive. As to `COc1cc(-c2nc(NC(=O)c3cc4cc(C)cc(C)c4n3CC(=O)O)sc2CCC2CCCCC2)c(OC)cc1Cl`, the AC50 was 1.68 µM (active). Consider `CC(=O)C(C)=CC1C(C)=CCCC1(C)C` (stereo not given), for which the result was inactive. On the same count and under the same terms, the value for `COCCOCCOC` was “inactive”; that for `CCOC(=O)C(C)(C)Oc1ccc(Cl)cc1` was “inactive”. The same measure, in the same setting: the value for `CC1(C)NC(=O)NC1=O` was “inactive”; that for `NCCO` was “inactive”. On the same count and under the same terms, then `CNC(=O)[C@H]1O[C@@H](n2cnc3c(NCc4cc(Cl)ccc4OCc4cc(C)no4)ncnc32)[C@H](O)[C@@H]1N`, with “inactive”; and `COc1cc(C=O)ccc1O`, with “inactive”; and `CNCc1cc(F)ccc1Oc1ccc(Cl)c(Cl)c1`, with “inactive”.

Take `Cc1ccc(C)c(C)c1`: the result was inactive. Still for that read-out and setting: the value for `COC(=O)c1ccc(O)cc1` was “inactive”; that for `Cc1ccc(Cl)cc1` was “inactive”; that for `CCCCCCCC=O` was “inactive”.

On to `CN[C@H]1CC[C@@H](c2ccc(Cl)c(Cl)c2)c2ccc(S(N)(=O)=O)cc21`, for which the AC50 was 19.9 µM (active).

For `CCc1c(C(=O)NN2CCCCC2)nn(-c2ccc(Cl)cc2Cl)c1-c1ccc(Br)cc1`, the AC50 was 6.72 µM (active). With `Nc1nc(N)c2nc(CNc3ccc(C(=O)N[C@@H](CCC(=O)O)C(=O)O)cc3)cnc2n1`, the outcome was inactive. For the compound `O=c1[nH]cc(F)c(=O)[nH]1`, the outcome was inactive. Regarding `CC(C)(C)c1cc(O)c(C(C)(C)C)cc1O`, the result was inactive. The same measure, in the same setting: the value for `CC(=O)Oc1ccccc1C(=O)O` was “inactive”. `C1CCC(SSC2CCCCC2)CC1`: the AC50 is 5.33 µM (active). Turning to `C=CCc1ccc(O)c(OC)c1`, the result was inactive. Regarding `c1cc(-c2ccncc2)ccn1`, the result was inactive. Same read-out and setting: the value for `CCCCCCCCCCCCCCCCCC(=O)O` was “inactive”; that for `CC1=C(/C=C/C(C)=C/C=C/C(C)=C/CO)C(C)(C)CCC1` was “inactive”. Regarding `Oc1ccc2c(c1)OC[C@@H](N1CCC(O)(c3ccc(F)cc3)CC1)[C@H]2O`, the result was inactive. Still for that read-out and setting: the value for `CCNc1cccc(C)c1` was “inactive”.
